# Assay results from PubChem BioAssay AID1533 (PCMD, 2009).
# Hit rate of the full screen: of about 160,000 compounds, about 45 (0.03%) were called active. No stated cut-off is given here; in the data, active means inhibition mostly above about 34% (no sharp cut-off); inconclusive means no clear call, values can overlap the other calls; inactive means mostly below about 22%. Many of the other results were omitted from the sample, so actives are more common in it than they were.
# Molecular target: dTDP-4-dehydrorhamnose reductase (Mycobacterium tuberculosis (strain ATCC 25618 / H37Rv)) + dTDP-4-dehydrorhamnose 3,5-epimerase (Mycobacterium tuberculosis (strain ATCC 25618 / H37Rv)) (UniProt P9WH09+P9WH11)
# Assay: M. tuberculosis RmlC/RmlD coupled enzyme inhibitors, primary screen, biochemical, compound mixtures, 384-well, from 1536-well plates (AID 1533)
# Details: RmlC+RmlD coupled enzyme assay, percent inhibition, primary screen in compound mixtures, stronger effect = higher value
# [1] = measured here: mean retest inhibition, at 5.5 µM
# Sequence of dTDP-4-dehydrorhamnose reductase (Mycobacterium tuberculosis (strain ATCC 25618 / H37Rv)) + dTDP-4-dehydrorhamnose 3,5-epimerase (Mycobacterium tuberculosis (strain ATCC 25618 / H37Rv)) (P9WH09 whole entry, looked up): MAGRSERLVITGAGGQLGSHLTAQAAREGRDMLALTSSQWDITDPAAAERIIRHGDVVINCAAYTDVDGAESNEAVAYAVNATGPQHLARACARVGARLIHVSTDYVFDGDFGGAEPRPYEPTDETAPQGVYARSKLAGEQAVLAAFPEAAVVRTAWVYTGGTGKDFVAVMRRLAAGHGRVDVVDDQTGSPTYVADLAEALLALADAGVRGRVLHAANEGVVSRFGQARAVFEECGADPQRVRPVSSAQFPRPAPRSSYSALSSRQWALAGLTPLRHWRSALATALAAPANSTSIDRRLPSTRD
# Sequence of dTDP-4-dehydrorhamnose reductase (Mycobacterium tuberculosis (strain ATCC 25618 / H37Rv)) + dTDP-4-dehydrorhamnose 3,5-epimerase (Mycobacterium tuberculosis (strain ATCC 25618 / H37Rv)) (P9WH11 whole entry, looked up): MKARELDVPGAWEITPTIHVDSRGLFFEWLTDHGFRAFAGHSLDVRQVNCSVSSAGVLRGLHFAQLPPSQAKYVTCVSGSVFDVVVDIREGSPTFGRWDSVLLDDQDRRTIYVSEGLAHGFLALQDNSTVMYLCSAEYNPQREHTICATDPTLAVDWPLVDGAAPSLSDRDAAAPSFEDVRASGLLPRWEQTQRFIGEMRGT
Structure (SMILES),inhibition (at 3.6 µM),inhibition [1]
CNC(=O)C(NC(=O)c1ccccc1)=C(C)C,3.15% (inactive),–
Cc1cc(N2CCN(c3ccc(F)cc3)CC2)n2ncnc2n1,15.1% (inactive),–
O=S(=O)(NC(=S)Nc1ccccc1)c1ccc(F)cc1,-3.25% (inactive),–
Cc1ccc(NC(=O)/C(=C\c2ccccc2)NC(=O)c2ccco2)cc1,44% (inactive),3.08%
O=C1/C(=C/c2cccs2)SC(=S)N1C1CCS(=O)(=O)C1 (stereo unspecified),1.03% (inactive),–
CN(C)c1ccc(/C=C/C(=O)c2ccc(O)cc2)cc1[N+](=O)[O-],44.3% (inactive),5.01%
C/C(CCc1ccccc1)=N\NC(=O)c1ccc(CN2CCOCC2)cc1,6.96% (inactive),–
O=[N+]([O-])c1ccc(N=Cc2c(O)ccc3ccccc23)cc1,-17.6% (inactive),–
COc1cccc(C(=O)n2ccc(-c3cccs3)n2)c1,2.94% (inactive),–
Cc1c(Cc2ccccc2)c(=O)oc2cc(OCC(N)=O)ccc12,-14.1% (inactive),–
Cc1cc(C(=O)Cn2cnc3cc([N+](=O)[O-])ccc3c2=O)c(C)n1CC1CCCO1 (stereo unspecified),5.54% (inactive),–
CN(C)c1ccc(NC(=O)CSc2n[nH]c(-c3ccco3)n2)cc1,-3.13% (inactive),–
CCn1c2ccccc2c2cc(NC(=O)Nc3ccc([N+](=O)[O-])cc3C)ccc21,14.1% (inactive),–
Fc1cccc2ncnc(OCc3ccccc3)c12,3.36% (inactive),–
O=C(NCc1ccc(F)cc1)C1CCC(CNc2c(N3CCOCC3)c(=O)c2=O)CC1 (stereo unspecified),43.3% (inactive),-8.27%
CCCCCN(C(=O)NC(=O)Nc1cccc(C)c1C)S(C)(=O)=O,-12.7% (inactive),–
CN(c1ccccc1)S(=O)(=O)c1cc(C(=O)OCC(=O)N2CCN(C(=O)c3ccco3)CC2)ccc1Cl,3.76% (inactive),–
c1csc(-c2nnc(COc3ncnc4sccc34)o2)c1,-7.72% (inactive),–
CCc1cccc(NC(=O)CCNS(=O)(=O)c2cccc3nonc23)c1,-2.17% (inactive),–
CCOC(=O)CNc1nc(Cl)nc(Nc2ccccc2)n1,0.72% (inactive),–
CCC1CCCCN1C(=O)CSc1nc2c(c(=O)n(C)c(=O)n2C)n1C (stereo unspecified),-9.61% (inactive),–
Cc1ccccc1Nc1nc(N)nc(CSc2nnc3ccccn23)n1,4.62% (inactive),–
C=CCN(CC=C)C(=O)COC(=O)c1n[nH]c2ccccc12,5.16% (inactive),–
Cc1cc(C)c(NC(=O)CN2C(=O)NC(Cc3ccccc3)C2=O)c(C)c1 (stereo unspecified),43.2% (inactive),7.39%
COc1cc(CN2CCNC(=O)C2CC(=O)NCCc2ncccc2C)cc(OC)c1 (stereo unspecified),-11.4% (inactive),–
Cc1ccc(NC(=O)NC2CCCCC2)cc1S(=O)(=O)N1CCOCC1,-9.91% (inactive),–
CC(C)c1nc(SCC(=O)NC(=O)NC(C)(C)C)n[nH]1,-8.54% (inactive),–
